# Experiment: modulators of HCV replicon luciferase signal, primary screen, HCV replication inhibitor project, Huh7 cells, luciferase reporter (AID 1109);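 further: huh7 hepatoma cells harbouring a luciferase neomycin HCV replicon reporter; luciferase luminescence as measure of HCV replicon replication; test concentration not given here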
# Settings: 48 h, higher = more signal
row,Compound,z-score
1,CCCCCCCCCCC(O)C1C=CC2C(=O)N(C)C(=O)C2N1Nc1ccccc1 (stereo not given),-0.28
2,COC(=O)[C@@]1(Cc2ccccc2)[C@H]2c3cc(C(=O)N(C)C)n(Cc4ccc(Cl)c(C(F)(F)F)c4)c3C[C@H]2CN1C(=O)c1ccccc1,-2.61
3,COC(=O)[C@@]1(Cc2ccc(F)cc2)[C@H]2c3cc(C(=O)N4CCCC4)n(CCc4c[nH]c5cc(F)ccc45)c3C[C@H]2CN1C(=O)c1ccccc1,-1.62
4,C=CCNC(=O)[C@@H]1[C@H]2C(=O)O[C@H](c3ccccc3)[C@H](c3ccccc3)N2[C@H](c2ccc(OCCO)cc2)[C@@]12C(=O)Nc1ccc(C#CC3=CCCCC3)cc12,-2.53
5,C=CCOC(=O)[C@H]1[C@@H]2C(=O)O[C@@H](c3ccccc3)[C@@H](c3ccccc3)N2[C@@H](c2ccc(OCCOC(=O)[C@H]3C[C@H]4C(=O)NCC(=O)N4[C@H]3c3ccc(O)cc3)cc2)[C@]12C(=O)Nc1ccccc12,-2.07
6,CO[C@H]1O[C@H](CO)[C@@H](OC(=O)Nc2cccc(F)c2)[C@H](OC(=O)c2cc3ccccc3[nH]2)[C@H]1OC(=O)c1cc2ccccc2[nH]1,-2.25
7,O=C1O[C@@H](c2ccccc2)[C@@H](c2ccccc2)N2[C@@H](c3ccccc3OCCO)[C@]3(C(=O)Nc4ccc(C#CC5(O)CCCCCC5)cc43)[C@@H](C(=O)N3CCCCCCC3)[C@H]12,-2.22
8,CCCCCCc1nc(Cc2cc(OC)c(OC)c(OC)c2)c(C)c2c1[Si](C(C)C)(C(C)C)OC2,-0.715
9,[N-]=[N+]=NCc1ccccc1[C@H]1OC(c2ccc(OCCCO)cc2)=N[C@@]1(CCS(=O)(=O)c1ccccc1)C(=O)O,-1.98
10,COc1ccc(NN2C(C(O)c3ccc(F)cc3)C=CC3C(=O)N(C4CCCCC4)C(=O)C32)cc1 (stereo not given),-0.502
11,CC1C2C(CCCO)=CC(C3C(=O)N(C)C(=O)C23)N1Cc1cccc(OC(F)(F)F)c1 (stereo not given),-0.75
12,CCOC(=O)C1=C[C@@H](C(C)(C)C)N(S(=O)(=O)c2ccc(C)cc2)[C@H]1c1ccc(OC)cc1,-2.36
13,Cc1ccc(N2C(=O)c3ccccc3[C@@H](C(=O)NCCN3CCOCC3)[C@@H]2c2ccc(CO)cc2)nc1,0.193
14,O=C(N1CCOCC1)[C@]1(CCS(=O)(=O)c2ccccc2)N=C(c2ccc(OCCCO)cc2)O[C@@H]1c1ccccc1,-0.954
15,C=CCC(OC(C)=O)[C@@H]1[C@@H](N(Cc2ccc(-c3ccccc3)cc2)C(=O)Cc2ccc(OC)cc2)c2cc(OCCCO)ccc2N1C(=O)Cc1ccc(OC)cc1 (stereo not given in full),-0.496
16,C=C(COC)C(=O)CC[C@H](OC(C)=O)c1ccccc1OCCO,-1.94
17,COc1cc(CO)cc(I)c1O[C@H]1C=C(C(=O)NCCO)C[C@@H](N(CCN2CCOCC2)C(=O)C2CCCO2)[C@@H]1O (stereo not given in full),0.109
18,CC(C)(C)OC(=O)CC[C@@]1(C(N)=O)N=C(c2ccc(OCCCO)cc2)O[C@@H]1c1ccccc1CN=[N+]=[N-],0.0506
19,[N-]=[N+]=NCc1ccccc1[C@H]1OC(c2ccc(OCCCO)cc2)=N[C@@]1(Cc1ccccc1N=[N+]=[N-])C(=O)N1CCOCC1,-2.2
20,CN(C)CCCCCCNC(=O)[C@@H]1C[C@@H]2C(=O)N[C@@H](CCCC[N+](C)(C)C)C(=O)N2[C@@H]1c1cccc(OCCO)c1,3.7
21,CCCCC(=C=CC[C@@H](O)c1ccccc1OCCO)C[C@@H](O)c1ccccn1,-1.61
22,CC1C2C(CCCO)=CC(C3C(=O)N(C(N)=O)C(=O)C23)N1Cc1cccc(OC(F)(F)F)c1 (stereo not given),-1.07
23,C=CCC(OC(C)=O)[C@@H]1[C@@H](N(Cc2ccc(-c3ccccc3)cc2)C(=O)Cc2ccc(OC)cc2)c2cc(OCCCO)ccc2N1C(=O)c1ccc2ccccc2c1 (stereo not given in full),-0.856
24,COc1cc(Cc2cc3c(c(-c4ccccc4)n2)[Si](C(C)C)(C(C)C)OC3)cc(OC)c1OC,0.385
25,O=C1N(Cc2ccccc2)Cc2ccccc2C[C@@]12COC(c1ccc(OCCCO)cc1)=N2,-3.52
